Consider 13 compounds from PubChem BioAssay (NCI).

Test systems include SK-MEL-2 melanoma; EKVX NSCLC; SN12C renal; UO-31 renal; TK-10 renal; ACHN renal; CAKI-1 renal; A498 renal; MOLT-4 leukemia; CCRF-CEM leukemia.
What all share (assay): NCI-60 one-dose screen, 48 h (100 = growth as untreated, 0 = no growth, -100 = all killed)
What all share (conditions): 10 µM unless noted

About 83,000 compounds went through this panel and 20% of them were active in at least one assay; those are over-represented in the sample as a whole.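 Single-dose data. Exposure time 48 hours. Values below 10 considered active.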 Values without a mark were called inactive. Calls of active or inactive are those of the source.

In the case of `Oc1c(Br)cc(Cl)cc1C(c1cc(Cl)cc(Br)c1O)C(Cl)(Cl)Cl`, the growth was -30.2% (active) in the experiment on SK-MEL-2 melanoma; 15.7% in the experiment on EKVX NSCLC; 10.8% with SN12C renal; 12.6% with UO-31 renal; 24.5% in the experiment on TK-10 renal; 10.5% in the experiment on ACHN renal. For the same compound, the growth with CAKI-1 renal is 1.81% (active); with A498 renal, -12.4% (active); with MOLT-4 leukemia it was 14.6%.
In the case of `Cc1cc2nc(CS)[nH]c2cc1C`, the growth in the experiment on SK-MEL-2 melanoma is 101%; with EKVX NSCLC it was 84.8%; in the experiment with SN12C renal, 102%; in the experiment with UO-31 renal, 83.1%; with TK-10 renal, 131%; with CAKI-1 renal it was 43.9%. The growth in the experiment with A498 renal was 95.7%; with CCRF-CEM leukemia, 55%; in the experiment with MOLT-4 leukemia, -39.5% (active).
On to `COc1ccc(N=N/N=c2\sc3cc(OC)ccc3n2C)cc1`, for which the growth is 83.8% in the experiment with SK-MEL-2 melanoma; 74.8% in the experiment with EKVX NSCLC; 89% with SN12C renal; 82.7% with UO-31 renal; 106% in the experiment on TK-10 renal; 96.8% with CAKI-1 renal. Further, the growth in the experiment with A498 renal is 97%; in the experiment on CCRF-CEM leukemia, 93.5%; with MOLT-4 leukemia it was 92.1%.
Turning to `CC(C)(C)CC(C)(C)c1ccc(OCCSC(=N)N)cc1`, the growth in the experiment with SK-MEL-2 melanoma was 96.4%; in the experiment on EKVX NSCLC it was 51.8%; in the experiment with SN12C renal it was 53.7%; in the experiment on UO-31 renal, 37.2%; in the experiment with TK-10 renal, 72.3%; in the experiment with ACHN renal, 69.1%. Further, the growth with CAKI-1 renal is 71.3%; with A498 renal, 60.2%; in the experiment with MOLT-4 leukemia it was 9.3% (active).
In the case of `O=C(/C=C/C=C/c1ccccc1)c1ccco1`, the growth is 103% in the experiment on SK-MEL-2 melanoma; 112% in the experiment with EKVX NSCLC; 99.8% in the experiment on SN12C renal; 62.6% in the experiment on UO-31 renal; 128% in the experiment with TK-10 renal; 97.3% in the experiment with CAKI-1 renal. Moreover, the growth is 106% in the experiment on A498 renal and 30.2% in the experiment on CCRF-CEM leukemia.
For the compound `CCCCCCCCCCCCCCNCc1ccccc1`, the growth was 96.4% in the experiment with SK-MEL-2 melanoma; 93.4% in the experiment on EKVX NSCLC; 79% in the experiment on SN12C renal; 62.4% with UO-31 renal; 103% in the experiment with TK-10 renal; 82.2% with CAKI-1 renal. Besides, the growth in the experiment with A498 renal was 92.7%; with CCRF-CEM leukemia it was 60.5%; in the experiment on MOLT-4 leukemia it was 56.4%.
In the case of `CN(C)C(=O)SC1=C(c2c(Cl)cccc2Cl)C(=O)c2ccccc21`, the growth with SK-MEL-2 melanoma was 136%; in the experiment with EKVX NSCLC, 0.799% (active); with SN12C renal, 82.3%; in the experiment with UO-31 renal, -34.4% (active); in the experiment with TK-10 renal, -43.7% (active); in the experiment on CAKI-1 renal it was -28.9% (active). Further, the figures for the growth with A498 renal, with CCRF-CEM leukemia and in the experiment on MOLT-4 leukemia were 115%, 0.862% (active) and -22.5% (active), respectively.
With `CCOc1ccc(-c2nc3ccc(-c4nc5ccc(N6CCN(C)CC6)cc5[nH]4)cc3[nH]2)cc1`, the growth with SK-MEL-2 melanoma was 4.1% (active); in the experiment with EKVX NSCLC it was -75.5% (active); with SN12C renal it was -91.4% (active); in the experiment on UO-31 renal, 23.2%; in the experiment on TK-10 renal it was -84.9% (active); in the experiment on CAKI-1 renal, -43.8% (active). For the same compound, the growth in the experiment with A498 renal is -91.6% (active); in the experiment with CCRF-CEM leukemia, 4.03% (active); with MOLT-4 leukemia, -60.5% (active).
For `O=C(/C=C\c1cc(Br)ccc1O)/C=C/c1cc(Br)ccc1O`, the growth with SK-MEL-2 melanoma is -63.1% (active); with EKVX NSCLC, 8.88% (active); in the experiment with SN12C renal it was -55.4% (active); with UO-31 renal, -72.9% (active); with TK-10 renal it was -20% (active); in the experiment on ACHN renal it was -59.8% (active). The growth in the experiment on CAKI-1 renal is -2.63% (active); in the experiment on A498 renal, -70.1% (active); with MOLT-4 leukemia it was 0.164% (active).
For the compound `O=C(Nc1ccc(F)cc1)ON=C1CCCCC1`, the growth in the experiment on SK-MEL-2 melanoma is 102% [100 µM]; with EKVX NSCLC it was 111% [100 µM]; with SN12C renal, 100% [100 µM]; with UO-31 renal it was 92.2% [100 µM]; in the experiment with TK-10 renal, 101% [100 µM]; in the experiment on CAKI-1 renal, 79.3% [100 µM]. Also, the figures for the growth with A498 renal, in the experiment with CCRF-CEM leukemia and with MOLT-4 leukemia were 95.2% [100 µM], 97.2% [100 µM] and 95.3% [100 µM], respectively.
Turning to `CC(=O)C(=Cc1ccc(C=C(C(C)=O)C(C)=O)cc1)C(C)=O`, the growth in the experiment on SK-MEL-2 melanoma is 70.8%; in the experiment with EKVX NSCLC, 94.2%; with SN12C renal, 17.4%; in the experiment with UO-31 renal, -12.2% (active); in the experiment with TK-10 renal, 5.12% (active); in the experiment with CAKI-1 renal it was -50.7% (active). For the same compound, the growth in the experiment with A498 renal is 94.1%; with CCRF-CEM leukemia, -5.86% (active); with MOLT-4 leukemia, 6.74% (active).
For the compound `S=C(NCCNC(=S)[S][Sn]([c]1ccccc1)([c]1ccccc1)[c]1ccccc1)[S][Sn]([c]1ccccc1)([c]1ccccc1)[c]1ccccc1`, the growth with SK-MEL-2 melanoma was -93.1% (active); in the experiment on EKVX NSCLC it was -91.4% (active); in the experiment on SN12C renal, -79.7% (active); in the experiment with UO-31 renal, -100% (active); with TK-10 renal, -100% (active); in the experiment on ACHN renal it was -100% (active). Also, the growth was -71.3% (active) with CAKI-1 renal, -35.3% (active) in the experiment on CCRF-CEM leukemia and -32.8% (active) with MOLT-4 leukemia.
For `CCC(=O)Sc1ccccc1C(=O)Nc1ccc(Cl)cc1`, the growth with SK-MEL-2 melanoma is 133%; in the experiment on EKVX NSCLC, 29.5%; in the experiment on SN12C renal, 49.5%; in the experiment with UO-31 renal it was 61.6%; in the experiment on TK-10 renal it was 69.4%; with CAKI-1 renal it was 31.9%. Further, the values for the growth with A498 renal, in the experiment with CCRF-CEM leukemia and in the experiment with MOLT-4 leukemia were 36.8%, 27.1% and 30.9%, respectively.
